TWEAK-Fn14 inh: inhibitors of TWEAK-Fn14 signaling, primary screen, luciferase reporter cells, uHTS | inhibition, % at 10 µM | 360,000 compounds, 2% hits | TWEAK-stimulated Fn14 reporter cells, luciferase luminescence, 8 h; in the data active = inhibition above about 50%
CF NFkB inh: inhibitors of PAF-induced NF-kB signaling, primary screen, cell-based, GFP fluorescence, uHTS. KKLEB NF-kB-GFP reporter, GFP fluorescence overnight. inhibition, % at 5 µM. 360,000 compounds, 0.86% hits;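 active = at least 50% inhibition at 5 µM, scaled per plate between neutral and stimulator controls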;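 note: PAF is a Pseudomonas aeruginosa culture filtrate used as stimulus; plate controls were PAF-stimulated DMSO wells for no effect and unstimulated DMSO wells for full effect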
TROY signal inh: inhibitors of TROY-driven NF-kB signaling, primary screen, Q293 LMP1-TROYcd cells, NF-kB luciferase, uHTS. Q293 LMP1-TROYcd NF-kB luciferase reporter, 4 h. AID 1347056, 2019. inhibition, % at 10 µM. 360,000 compounds, 0.98% hits;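 active = compounds whose plate-normalised and pattern-corrected inhibition of the luciferase reporter signal at the single screening dose is 50% or more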
Peg3 promoter: Peg3 promoter-driven luciferase inhibitors, primary screen, cell-based, HeLa, luciferase luminescence; HeLa PEG-Prom luciferase reporter, overnight; inhibition, % at 20 µM; 360,000 compounds, 1.7% hits;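 active = inhibition of at least 50% at 20 µM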
KKLEB cytotox: cytotoxicity in KKLEB CF airway cells, primary screen, cytotoxicity control for CF NF-kB inhibitor project, cell-based, uHTS, fluorescence assay plates. KKLEB CF airway cells viability, ATPlite luminescence, overnight; hits give low values; cells stimulated with P. aeruginosa culture filtrate. activity change (cytotoxicity), % at 5 µM. 360,000 compounds, 0.36% hits. AID 602141, 2011;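 active = corrected activity change at or below -50% at 5 µM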
HIF-2a block: HIF-2a reporter inhibitors, primary screen, luminescence, 786-0 RCC cells | 786-0 RCC cells HIF-2a reporter, luciferase luminescence, overnight | inhibition, % at 18.8 µM | 360,000 compounds, 0.72% hits | AID 624352, 2012;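 active = inhibition of the luminescence signal of 40% or more relative to plate controls, in a single-dose primary screen at 18.75 µM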
CF NFkB conf: inhibitors of PAF-induced NF-kB signaling, retest, confirmation, cell-based, GFP fluorescence, single concentration; AID 602472, 2012; inhibition, % at 5 µM; KKLEB CF airway cells, overnight; 1,300 compounds, 64% hits; shares compounds with CF NFkB inh; in the data active = inhibition above about 40%;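 note: stimulus PAF is a Pseudomonas aeruginosa filtrate and not platelet activating factor; plate controls were DMSO wells with stimulus for no effect and unstimulated DMSO wells for full effect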
* = called active by the depositor; i = inactive; x = not tested or not shown. Most compounds without a hit are left out; they make up all but 4% or so of the library.

SMILES | TWEAK-Fn14 inh | CF NFkB inh | TROY signal inh | Peg3 promoter | KKLEB cytotox | HIF-2a block | CF NFkB conf
CCc1cc(C(=O)N(CC(C)C)c2c(N)n(Cc3ccccc3)c(=O)[nH]c2=O)sc1C | 7 | 14 | 2 | -7 | -9 | 9 | x
O=C(CSCC(=O)c1ccc([N+](=O)[O-])cc1)c1ccc([N+](=O)[O-])cc1 | -11 | -3 | -3 | 9 | 1 | -21 | x
CCOc1ccc(NC(=O)c2ccc(-n3cccn3)nc2)cc1 | -20 | 18 | 10 | -13 | 1 | 5 | x
O=C(COC(=O)c1ccccc1Br)NCC1CCCO1 (configuration not stated) | 3 | -8 | -21 | -19 | 13 | -9 | x
COc1ccc(C(=O)Nc2cccc(NC(=O)c3ccc(OC)c(OC)c3)n2)cc1OC | 36 | 84* | 19 | 14 | 0 | -85 | 62*
Cc1ccc(C)c(S(=O)(=O)N(C(=O)c2ccncc2)c2ccc(OC(=O)c3ccncc3)cc2)c1 | 84* | 69* | 68* | 43 | -9 | 20 | 85*
O=C(Nc1ccc(F)cc1)Nc1ccc(N2CCCC2)c(S(=O)(=O)Nc2ccccc2Cl)c1 | 75* | 60* | 24 | 42 | -16 | -15 | 71*
CCn1cc([N+](=O)[O-])c(C(=O)Nc2ccn(Cc3ccccc3F)n2)n1 | -13 | 10 | 6 | -1 | 6 | 8 | x
O=C(Nc1nccs1)c1ncc(Cl)c(Cl)c1Cl | 8 | -20 | -40 | -142 | 12 | -68 | x
COc1ccc(OCCOC(=O)CCS(=O)(=O)c2ccc(C)cc2)cc1 | 15 | -3 | 8 | 5 | -1 | 5 | x
O=C(Nc1cccc(Cl)c1)Nc1csc([N+](=O)[O-])c1 | 72* | 54* | 38 | -67 | -48 | -173 | 63*
C/C=C/c1ccc(OCCCCOc2ccc(OC)cc2)c(OC)c1 | -14 | -16 | -1 | 24 | 13 | 9 | x
COc1cc(OC)cc(-c2c(C#Cc3ccsc3)c3cc(-c4cccc5[nH]cc(C=O)c45)ccc3n2C)c1 | 9 | 73* | 4 | 54* | -14 | -42 | -33
O=C1NC(=S)N/C1=C/c1cccnc1 | 53* | 52* | 30 | -2 | -6 | 12 | 46*
CCC(C)Cn1cnc2c(SCc3ccccn3)nc(N)nc21 (configuration not stated) | -16 | 26 | -6 | -9 | -25 | -31 | x
CC(C)(O)C#Cc1ccc([C@@H]2C[C@H]3CN(c4ccccc4)C(=O)[C@]34CCCN24)s1 | 19 | 60* | 2 | 103* | -1 | -7 | 44*
CCCCCCc1cc2cc(C(=O)Nc3ccccc3OC)c(=O)oc2cc1O | 12 | 54* | 6 | 3 | -42 | 9 | 55*
O=C(/C=C/c1ccccc1Cl)c1ccc(O)cc1 | 44 | 59* | 4 | -71 | -10 | -237 | -38
CC(C)Cc1nc2oc3c(NCC4CCCO4)ncnc3c2c2c1CCC2 (configuration not stated) | 54* | 76* | -2 | 61* | 0 | 16 | 90*
CC(=O)NC(c1cccc(F)c1)c1nc(-c2csc3ccccc23)cs1 (configuration not stated) | 7 | 32 | -2 | -17 | -10 | -36 | x
Cc1ccc(NC(=O)CN2CCN(C(=O)c3ccco3)CC2)cc1 | -7 | -4 | -10 | 3 | -3 | 14 | x
CCC(COC)Oc1cc(NCc2ccccc2)c2ncn(C(C)C)c2c1 (configuration not stated) | 33 | 66* | 30 | 0 | -15 | 12 | 20
CCOc1cc(/C=N/NC(N)=O)cc(Br)c1OCC(=O)Nc1cccc2ccccc12 | 40 | -4 | 11 | 43 | -18 | 25 | x
CCN(c1ccccc1)S(=O)(=O)c1cccc(C(=O)OCC(=O)Nc2ccc(NC(C)=O)cc2)c1 | -8 | 14 | -1 | 2 | -5 | -1 | x
CC(=O)Oc1ccccc1C(=O)Oc1ccc(/C=N/n2cnnc2)cc1 | 37 | 73* | 41 | 9 | -15 | 15 | 64*
SMILES | TWEAK-Fn14 inh | CF NFkB inh | TROY signal inh | Peg3 promoter | KKLEB cytotox | HIF-2a block | CF NFkB conf
O=C1Cc2c([nH]c3ccc(Br)cc23)-c2ccccc2N1 | 79* | 85* | 4 | 95* | -25 | i | 106*
Cc1ccc(C(=O)N2CCCC(N3CCN(c4cccc(C(F)(F)F)c4)CC3)C2)s1 (configuration not stated) | 14 | -18 | 31 | 1 | 24 | -28 | x
Nc1ccc(N=Nc2ccccc2)c2ccccc12 | -5 | -3 | -14 | 3 | 7 | -7 | x
O=C(Cn1nc(-c2ccccc2)oc1=O)OCC(=O)c1ccc(F)c(F)c1 | -19 | -14 | 1 | -4 | -5 | 3 | x
Cc1ccccc1C(=O)N1CCN(c2ccc(NC(=O)c3cccc(OC(C)C)c3)cc2)CC1 | 15 | 53* | -4 | 14 | -11 | 18 | 53*
COc1ccc(CN2C[C@H]3CCCN3c3cc(Br)ccc3S2(=O)=O)cc1 | 21 | 53* | 23 | 11 | -6 | 10 | 56*
CCNC(=O)C1(C)CCCN(Cc2ccc(-c3ccccc3)o2)C1 (configuration not stated) | -40 | 58* | -13 | -10 | -3 | -30 | 63*
COC(=O)c1ccc(CSc2nc3ccccc3[nH]2)o1 | -4 | 15 | -5 | -62 | -13 | -59 | x
CC(=O)c1c(C)[nH]c(C(=O)COC(=O)c2ccc(C)s2)c1C | -3 | 64* | -25 | -135 | 26 | -28 | 7
CCCCn1c(N)c(N(CC)C(=O)c2ccc(Cl)c(Cl)c2)c(=O)[nH]c1=O | -4 | 1 | 1 | 14 | 6 | 22 | x
COc1ccc(-c2c([C@H]3[C@H]4C=CC[C@@H](C)[C@@H]4C(=O)N3Cc3ccccc3)ccc3ccccc23)cc1OC | -12 | 62* | 10 | -2 | -24 | 15 | 46*
